Test results taken from the supplement of paper PMC6609913.
Structures can show the parent of a compound that is named as a salt. ± gives the standard deviation of the averaged measurements. Over roughly 1,300 compounds, “normalised cell viability” has its median near 1; the lowest 2% begin near 0.14. Only a selection was taken, and the lowest values are over-represented in it overall.

Test system: V-C8 (BRCA2-deficient hamster cells)
Test: normalised cell viability (fraction of plate median); higher = more viable cells (less toxic)
Details: 5 µM
Procedure, shortened: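 In two screens, library drugs at 5 μM were given for 3 days (screen 1) or 6 days (screen 2) to hamster V-C8 cells without BRCA2 and V-C8 cells with BRCA2 restored, seeded 24 h earlier in 96-well plates. A resazurin assay gave the cell viability readout, expressed as modified robust per cent of sample against the plate median, with triplicate wells averaged.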

Structure (SMILES) | normalised cell viability (treatment time: 3 days) | normalised cell viability (treatment time: 6 days)
C[C@]12CCC(=O)C=C1CC[C@@H]1[C@@H]2C(=O)C[C@]2(C)C(=O)CC[C@@H]12 [Adrenosterone] | 1.19 ± 0.085 | 1.11 ± 0.017
COc1ccc(CCN2CCC(Nc3nc4ccccc4n3Cc3ccc(F)cc3)CC2)cc1 [Astemizole] | 0.13 ± 0.0054 | 0.099 ± 0.003
CCN(C(C)=O)c1cccc(-c2ccnc3c(C#N)cnn23)c1 [Zaleplon] | 1.13 ± 0.075 | 0.981 ± 0.063
CN1CCN(C(=O)OC2c3nccnc3C(=O)N2c2ccc(Cl)cn2)CC1 (centres undefined) [Zopiclone] | 1.11 ± 0.05 | 1.04 ± 0.061
CN[C@@H]1[C@@H](O)[C@@H](O[C@@H]2[C@@H](O)[C@H](O[C@H]3O[C@H](CN)CC[C@H]3N)[C@@H](N)C[C@H]2N)OC[C@]1(C)O.CN[C@@H]1[C@@H](O)[C@@H](O[C@@H]2[C@@H](O)[C@H](O[C@H]3O[C@H]([C@@H](C)N)CC[C@H]3N)[C@@H](N)C[C@H]2N)OC[C@]1(C)O.CN[C@@H]1[C@@H](O)[C@@H](O[C@@H]2[C@@H](O)[C@H](O[C@H]3O[C@H]([C@@H](C)NC)CC[C@H]3N)[C@@H](N)C[C@H]2N)OC[C@]1(C)O [Gentamicine sulfate] | 0.961 ± 0.029 | 0.955 ± 0.039
C[C@H](N)[C@H](O)c1ccc(O)c(O)c1 [Levonordefrin] | 1.05 ± 0.05 | 1.02 ± 0.028
C[C@]12Cc3c[nH]nc3C[C@@H]1CC[C@@H]1[C@@H]2CC[C@@]2(C)[C@H]1CC[C@]2(C)O [Stanozolol] | 1.07 ± 0.064 | 1.06 ± 0.036
CCC(C)C1O[C@]2(C=C[C@@H]1C)C[C@@H]1CC(C/C=C(\C)[C@@H](OC3C[C@H](OC)[C@@H](OC4C[C@H](OC)[C@@H](O)[C@H](C)O4)[C@H](C)O3)[C@@H](C)/C=C/C=C3\COC4[C@H](O)C(C)=CC(C(=O)O1)[C@]34O)O2 (some centres undefined) [Avermectin B1a] | 0.486 ± 0.016 | 0.475 ± 0.052
S=C(NC1CCCCC1)N1CCC(c2cnc[nH]2)CC1 [Thioperamide maleate] | 1 ± 0.018 | 1.02 ± 0.014
C(#CCN1CCCC1)CN1CCCC1 [Tremorine dihydrochloride] | 1.09 ± 0.065 | 1.08 ± 0.06
CC1OC(OC2/C=C/C=C/C=C/C=C/CC/C=C/C=C/[C@H](C)[C@@H](O)[C@@H](C)[C@H](C)OC(=O)CC(O)CC(O)CC(O)CCC(O)C(O)C[C@]3(O)CC(O)C(C(=O)O)C(C2)O3)C(O)C(N)C1O (some centres undefined) [Nystatine] | 1.06 ± 0.055 | 0.905 ± 0.084
COc1ccc(CN2CCNCC2)c(OC)c1OC [Trimetazidine dihydrochloride] | 1.05 ± 0.06 | 1.06 ± 0.023
Fc1ccc(C(OCCN2CCN(CCCc3ccccc3)CC2)c2ccc(F)cc2)cc1 | 0.159 ± 0.0052 | 0.182 ± 0.012
C[N+]1(C)CCCC(OC(=O)C(O)(c2ccccc2)c2ccccc2)C1 (centres undefined) [Mepenzolate bromide] | 0.974 ± 0.054 | 1.08 ± 0.059
C[CH2][Hg][S]c1ccccc1C(=O)[O-].[Na+] [Thimerosal] | 0.0995 ± 0.0026 | 0.126 ± 0.0061
O=C(CCCN1CCC(n2c(=O)[nH]c3ccccc32)CC1)c1ccc(F)cc1 [Benperidol] | 0.93 ± 0.029 | 0.969 ± 0.083
C[C@]12C[C@H]3S[C@H]3C[C@@H]1CC[C@@H]1[C@@H]2CC[C@]2(C)[C@@H](O)CC[C@@H]12 [Epitiostanol] | 1.04 ± 0.012 | 1.033 ± 0.01
C[C@@H]1O[C@@H](O[C@@H]2C=C3CC[C@@H]4[C@H](CC[C@]5(C)[C@@H](c6ccc(=O)oc6)CC[C@]45O)[C@@]3(C)CC2)[C@H](O)[C@H](O)[C@H]1O [Proscillaridin A] | 0.945 ± 0.013 | 0.908 ± 0.11
CCCCCC[C@H]1C(=O)O[C@H](C)[C@H](NC(=O)c2cccc(NC=O)c2O)C(=O)O[C@@H](C)[C@@H]1OC(=O)CC(C)C [Antimycin A] | 0.152 ± 0.0026 | 0.12 ± 0.011
CCN[C@@H](C)Cc1cccc(C(F)(F)F)c1 [Dexfenfluramine hydrochloride] | 0.908 ± 0.092 | 1.02 ± 0.074
C=C(C)[C@@H]1[C@H]2OC(=O)[C@@H]1[C@]1(O)C[C@H]3O[C@]34C(=O)O[C@H]2[C@]14C [Picrotoxinin] | 1.007 ± 0.0066 | 1.11 ± 0.061
NC(=O)OCCCc1ccccc1 [Phenprobamate] | 1.14 ± 0.049 | 1.08 ± 0.15
